Source: PubChem (National Center for Advancing Translational Sciences (NCATS))
The list is not random: actives were taken first. Their share in the collection is about 19%.
LASV entry inh: qHTS for Inhibitors of binding or entry into cells for Lassa Virus | Lassa virus pseudotype entry inhibition, cell reporter | Potency, µM (doses to about 37.9 µM), for inactives: top-dose activity change, negative = inhibition, hits mostly inhibitors | actives 1.2% (n = 300,000); calls by dose curve; tested in HEK293 cells; note: potency is the fitted concentration of half-maximal effect; % is set by controls: 0 for no effect and ±100 for the full control effect; nearly all actives have a fitted effect of over 50% in size
Shiga inhibitor: A qHTS for Small Molecule Inhibitors of Shiga Toxin; Vero cells, Shiga toxin protein synthesis inhibition reporter; inhibition, % at 38.7 µM; actives 9.2% (n = 290,000); in the data active = inhibition mostly above about 28%, no sharp cut-off; inactive = mostly below about 43%; note: 0% is about no effect
CHX counter: Cycloheximide Counterscreen for Small Molecule Inhibitors of Shiga Toxin; actives 12% (n = 300,000); AID 2314, 2010; max response, %; cell reporter, cycloheximide protein synthesis inhibition counterscreen; in the data active = max response mostly above about 13%, no sharp cut-off; inactive = mostly below about 14%; note: read at 38.3 µM for the half of the compounds with a filed dose; 0% is about no effect
Pf growth 96h: Primary qHTS for delayed death inhibitors of the malarial parasite plastid, 96 hour incubation | actives 6.9% (n = 320,000) | Potency, µM (doses to about 28.7 µM), for inactives: top-dose activity change, negative = inhibition, hits mostly inhibitors | AID 504834, 2011 | P. falciparum luciferase reporter growth, 96 h; note: potency is the fitted concentration of half-maximal effect; % is set by controls: 0 for no effect and ±100 for the full control effect
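Compounds incubated with erythrocytes infected by luciferase-expressing P. falciparum (2% hematocrit, 0.05% parasitemia final) for 96 hours, 37 C in 5% CO2. Growth inhibition scored as decreased luciferase luminescence.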
Pf growth 48h: Primary qHTS for delayed death inhibitors of the malarial parasite plastid, 48 hour incubation. P. falciparum luciferase growth in erythrocytes, 48 h. Potency, µM (titrated, usually from 28.7 µM), for inactives: at the highest dose activity change, negative = inhibition, most hits filed as inhibitors. actives 5.9% (n = 310,000); note: potency is the fitted concentration of half-maximal effect; % is set by controls: 0 for no effect and ±100 for the full control effect
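In quantitative HTS format, infected erythrocytes bearing luciferase-reporter parasites were treated for a single generation at 37 C. Luminescence after adding detection reagent served as the growth measure.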
Marburg entry inh: qHTS for inhibitors of binding or entry into cells for Marburg Virus | Marburg virus pseudotyped entry inhibition, cell reporter | Potency, µM (series often up to 37.8 µM), inactives show at the highest dose activity change, negative = inhibition, most hits filed as inhibitors | actives 1.8% (n = 300,000) | AID 540276, 2011; calls by dose curve; tested in HEK293 cells; note: potency is the fitted concentration of half-maximal effect; % is set by controls: 0 for no effect and ±100 for the full control effect
* = called active by the depositor; i = inactive; ? = inconclusive; nt = not tested or not shown; + = active, no number; [ ] = dose if it differs, or a comment. Unless noted, calls come from the whole dose curve; as a rule, active = well fitted inhibition curve with a large enough effect; inconclusive = small, poorly fitted or top-dose-only effect, or another doubt; inactive = no such curve, though single readings can be large or run the other way.

SMILES	LASV entry inh	Shiga inhibitor	CHX counter	Pf growth 96h	Pf growth 48h	Marburg entry inh
CC(=O)Nc1ccc(S(=O)(=O)Nc2cc3c(cc2C(C)=O)OCO3)cc1	?	-19.8	-3.5	-1.4%	-5.2%	-9.6%
COc1cccc(NC(=O)C2CCCN(c3ncnc4onc(-c5ccc(F)cc5)c34)C2)c1 (stereo unspecified)	23.0%[46.1 µM]	nt	nt	nt	nt	nt
O=C1CCCc2cc(S(=O)(=O)N3CCC(C(=O)NCc4ccccc4)CC3)ccc2N1	-14.5%[46.1 µM]	-5.7	0.6	19.1%	?	-4.8%[46.1 µM]
CCN(CC)CCN(Cc1cc2cc(C)c(C)cc2[nH]c1=O)C(=S)NCc1ccco1	-26.1%	28.8	-0.7	11.7%	20.2%	?
CS(=O)(=O)c1ccccc1C(=O)Nc1cccc(-c2nc3ccccc3o2)c1	nt	12.4	23.3*	10.0%	14.4%	nt
Cn1ncc([N+](=O)[O-])c1C(=O)Nc1cccc2ccccc12	9.0%[46.1 µM]	-25.0	-4.2	2.33µM*	16.2%	?
O=C(O)CSCC(=O)Nc1ccc(-c2nc3ccccc3s2)cc1	-20.4%[46.1 µM]	53.7*	35.0*	87.8%	260.2%	?
Cc1ccccc1OCc1nnc2c3cnn(C)c3ncn12	22.7%	73.7	38.5*	32.1%	137.4%	15.8%
O=C(N/N=C/C=C/c1ccccc1)c1cc2c(ccc3ccccc32)o1	7.94µM*	-18.8	-1.2	86.6%	21.7%	4.47µM*
CN(Cc1ccccc1)C(=O)c1ccc(NC(=O)Cc2cccc(NC(=O)C3CCN(C(=O)C4CCCC4)CC3)c2)cc1	nt	nt	nt	5.86µM*	?	4.4%
CCOC(=O)CCn1cc(F)c(=O)[nH]c1=O	18.1%	-7.0	-4.0	?	-0.9%	22.8%[46.1 µM]
CC(C)Oc1ccc(Nc2ncnc3ccccc23)cc1	?	81.6	45.1*	?	15.4%	?
Cn1cc(CN(CCO)Cc2cccs2)c(-c2cccc(Cl)c2)n1	nt	-2.6	-0.5	?	35.1%	nt
CCOC(=O)[C@H]1[C@H]2COc3ccc(Br)cc3[C@@H]2N2C(=O)CN(Cc3ccc(F)cc3)C(=O)[C@@]12C	nt	nt	nt	?	13.1µM*	nt
Cc1cc(C(=O)CCC(=O)NC(C)c2ccc(S(N)(=O)=O)cc2)c(C)s1 (stereo unspecified)	?	nt	nt	28.7%	22.1%	-10.5%
CCCC(=O)OC[C@@H](OC(=O)CCC)[C@@H](OC(=O)CCC)[C@H](Cn1c2nc(=O)[nH]c(=O)c-2nc2cc(C)c(C)cc21)OC(=O)CCC	nt	nt	nt	12µM*	?	nt
COc1ccc(CC(=O)O/N=C(\N)c2ccc(OC)cc2)cc1	?	70.7*	63.7*	22.2%	31.6%	2.4%
CCOc1ccccc1N1CC(C(=O)N(Cc2nnc(-c3ccccc3Cl)o2)C2CC2)CC1=O (stereo unspecified)	13.0%	nt	nt	9.28µM*	?	?
COc1ccc(C2=NOC(C(=O)Nc3cc(Br)ccc3O)C2)cc1OC (stereo unspecified)	-13.4%[14.3 µM]	-3.2	-2.5	1.8%	14.7µM*	5.0%
O=C(O)c1cccc(-n2cccc2/C=C2/SC(=O)N(CC(=O)N3CCCC3)C2=O)c1	?	-9.9	-11.3	15.2%	12.7%	-2.8%[46.1 µM]
Cc1ccsc1/C=N/Nc1nc2ccccc2[nH]1	nt	+	43.5*	?	?	nt
CCN(CC)C(=O)c1sc(NC(=O)Cc2ccccc2)c(C#N)c1C	?	2.7	3.3	12.6%	?	-8.4%
C=CCN1C(=O)NC(=O)/C(=C/c2ccc(OC)c(COc3ccc(NC(C)=O)cc3)c2)C1=O	17.7%[46.1 µM]	-7.0	-2.7	9.3%	-5.1%	-7.3%[46.1 µM]
COc1ccc(OC)c(C(=O)CN2C(=O)NC(C)(c3ccccc3)C2=O)c1 (stereo unspecified)	-23.8%	-9.0	-2.8	0.6%	6.3%	?
O=C(c1cc2ccccc2oc1=O)N1CCN(CCc2ccccc2)CC1	21.8%	42.1	7.8	9.28µM*	6.5%	1.6%
SMILES	LASV entry inh	Shiga inhibitor	CHX counter	Pf growth 96h	Pf growth 48h	Marburg entry inh
COc1cccc(-n2c(N)c(C(=O)Nc3c(C)n(C)n(-c4ccccc4)c3=O)c3nc4ccccc4nc32)c1	?	-10.8	0.6	-22.8%	?	-1.2%[46.1 µM]
CCCN(CC(=O)Nc1ccccc1C)C(=O)COc1c(C)cccc1C	nt	nt	nt	-13.3%	?	nt
Cc1sc2nc(SCc3nc(-c4cccs4)no3)n(-c3ccccc3)c(=O)c2c1C	?	-11.4	-2.3	?	?	-16.4%
Cc1ccccc1-c1noc(-c2cccnc2N2CCN(c3ccccc3)CC2)n1	-0.4%[46.1 µM]	nt	nt	nt	nt	-5.3%[46.1 µM]
Cn1c2ccccc2c2cc(C(=O)N3CCN(CCO)CC3)sc21	9.9%	13.7	13.8*	14.0%	13.6%	8.8%
COc1ccc(C(c2nnnn2Cc2ccccc2)N2CCN(C(=O)c3ccco3)CC2)cc1OC (stereo unspecified)	-0.7%	-14.1	-1.1	3.7µM*	?	-4.9%
O=C(NCCc1ccccc1)C1CCCN(S(=O)(=O)c2cnc[nH]2)C1 (stereo unspecified)	nt	-1.4	-6.0	39.6%	nt	nt
Cc1ccc2nc3c(cc(C#N)c(=O)n3-c3nnc(SCc4ccccc4)s3)c(=O)n2c1	20.5%[46.1 µM]	nt	nt	nt	nt	1.5%[46.1 µM]
O=C(NN1C(=O)C2C3CCC(O3)C2C1=O)c1ccc(Br)o1 (stereo unspecified)	4.1%	3.7	9.6	-27.4%	5.8%	4.7%
O=C(Cc1ccc(Cl)cc1)Nc1ccncc1	-16.6%	9.3	1.2	-6.4%	3.9%	?
COc1cc(/C=N\Nc2nc(-c3ccc(C)cc3)c(NC(C)=O)s2)ccc1O	nt	50.7	18.6*	5.86µM*	10.4µM*	nt
CC1(C(=O)Nc2nc3ccccc3s2)CC1(Br)Br (stereo unspecified)	nt	94.2*	43.9*	-13.1%	10.3%[0.00184 µM]	nt
COc1ccc(C(=O)NCc2cc(C)nc3ccccc23)cc1OC	-16.1%	1.2	-8.1	10.2%	12.5%	?
COc1ccc(OC)c(C2=NOC(C(=O)Nc3ccccc3SC)C2)c1 (stereo unspecified)	-5.5%	-6.3	9.4	?	nt	1.4%
Cc1ccccc1N1CCN(S(=O)(=O)c2nnc(NC(=O)c3ccc(Cl)cc3)s2)CC1	-1.1%[46.1 µM]	nt	nt	nt	nt	nt
O=C(O)COCC(=O)NC1CCN(Cc2ccccc2)CC1	-3.6%[46.1 µM]	-5.1	-1.1	-4.6%	3.5%	11.5%[46.1 µM]
Cc1ccc(O)c(NC(=O)c2cccc(NC(=O)c3ccco3)c2)c1	9.3%	57.9*	29.6*	14.8%	27.7%	-2.5%[46.1 µM]
CCN(Cc1ccccc1)S(=O)(=O)c1ccc(OC)cc1	nt	-16.7	-1.3	?	?	nt
Cn1ncc([N+](=O)[O-])c1C(=O)Nc1ccc(-c2nc3ccccc3o2)cc1	nt	41.1*	23.8*	4.65µM*	6.5%	nt
Cc1cc(N=Nc2ccc(C)c(N=Nc3cc(C)c(N)cc3N)c2)c(N)cc1N	nt	76.2*	61.6*	134.4%	83.7%	nt
Cc1ccc(Nc2nc(Nc3ccc(C)cc3)nc(SC3=NCCS3)n2)cc1	?	48.2	10.4	13.1µM*	nt	?
O=C1CCCc2cc3c(cc21)CC1(C3)Cc2cc3c(cc2C1)C(=O)CCC3	nt	7.7	-1.7	?	5.22µM*	nt
COc1ccc(CCN2CC(C(=O)NCC3(O)CCCCC3)CCC2=O)cc1 (stereo unspecified)	2.3%	-11.3	-2.6	-25.4%	9.2%	7.0%
Cc1ccc(S(=O)(=O)N2CCN(CC(=O)N/N=C\c3ccncc3)CC2)cc1	nt	-3.0	-2.5	?	-16.6%	nt
COc1ccc(NC(=O)Nc2ccc(Cc3ccncc3)cc2)c(OC)c1	-26.8%	-2.6	-0.5	-8.3%	-4.3%	-6.5%
